Here are results for 32 molecules from PubChem BioAssay (Tox21).

Results filed as inconclusive are left out. A number with no mark means an inactive call. The source made the active and inactive calls. Unless noted, calls come from the whole dose curve; as a rule, active = well fitted curve in the direction sought with a large enough effect in the repeat runs; inconclusive = weak or mixed curves; inactive = no such curve, though single readings can be large; an effect the other way counts as inactive or inconclusive.

Assay [1] deals with Peroxisome proliferator-activated receptor delta (Homo sapiens) (UniProt Q03181). Briefly: qHTS assay to identify small molecule agonists of the peroxisome proliferator-activated receptor delta (PPARd) signaling pathway (AID 743212; calls by dose curve). The essentials: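 Quantitative high-throughput agonist screen in a HEK293H beta-lactamase reporter line under UAS control. Compounds in DMSO, at 37 C. Fluorescence read after 2 h with FRET substrate at room temperature.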

Assay [2] is described as follows: qHTS assay to identify small molecule antagonists of the peroxisome proliferator-activated receptor delta (PPARd) signaling pathway - cell viability counter screen (AID 743213). Note: nearly all actives have a fitted effect of over 50% in size. Note: potency is the fitted concentration of half-maximal effect. The method in brief:
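Agonist-stimulated (L165041, 300 nM final) HEK293H PPARd UAS-bla cells are exposed to compounds for 17 h at 37 C, and ATP-based luminescence (CellTiter-Glo) from the same wells reports cytotoxicity.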
For orientation: Quantitative high-throughput screening tests each substance at several concentrations.

Assay [3] has as its target Peroxisome proliferator-activated receptor delta (Homo sapiens) (UniProt Q03181). Put plainly: qHTS assay to identify small molecule antagonists of the peroxisome proliferator-activated receptor delta (PPARd) signaling pathway (AID 743215; active = well fitted inhibition curve with a large enough effect in the signal ratio in the repeat runs, not every such curve was filed as active; the % refers to the signal ratio; note: series mostly up to about 62 µM). The essentials:
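HEK293H UAS-bla, PPARd; agonist L165041 300 nM final with cpd in DMSO; 37 C 17 h; FRET substrate, RT 2 h; fluorescence intensity.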

Assay [4] in a line: qHTS assay to identify small molecule agonists of the farnesoid-X-receptor (FXR) signaling pathway - cell viability counter screen (AID 743218). Note: nearly all actives have a fitted effect of over 45% in size. The method in brief: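 Parallel cytotoxicity test: compound-treated (16 h, 37 C) HEK 293T FXR-bla reporter cells were lysed with CellTiter-Glo and luminescence recorded.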
Assay [5] is described as follows: qHTS assay to identify small molecule antagonists of the farnesoid-X-receptor (FXR) signaling pathway - cell viability counter screen (AID 743221; active = well fitted cell-killing curve with a large enough effect in the repeat runs, not every such curve was filed as active; note: nearly all actives have a fitted effect of over 50% in size). The method in brief:
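HEK 293T FXR-bla cells, 5 h pre-incubation; compound + CDCA 50 uM final, 16 h, 37 C; beta-lactamase FRET read first, then CellTiter-Glo luminescence, 30 min RT.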

For assay [6], the target named is Vitamin D3 receptor (Homo sapiens) (UniProt P11473). Briefly: qHTS assay to identify small molecule agonists of the vitamin D receptor (VDR) signaling pathway (AID 743222; calls by dose curve). The essentials: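 In VDR-bla cells, compound-induced beta-lactamase expression is quantified by FRET substrate fluorescence. Treatment lasts 16 h at 37C; substrate develops 2 h at room temperature.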

Assay [7] shares this target. Briefly: qHTS assay to identify small molecule antagonists of the vitamin D receptor (VDR) signaling pathway (AID 743223; active = well fitted inhibition curve with a large enough effect in the signal ratio in the repeat runs, not every such curve was filed as active; the % refers to the signal ratio). The method in brief:
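Beta-lactamase reporter read-out: FRET substrate fluorescence after 2 h at room temperature, following 16 h exposure of VDR-bla cells to test compound plus 3 nM (final) 1alpha,25-dihydroxyvitamin D3 agonist at 37C.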

A short description of assay [8]: qHTS assay to identify small molecule agonists of the vitamin D receptor (VDR) signaling pathway - cell viability counter screen (AID 743224). Note: series mostly up to about 63 µM; nearly all actives have a fitted effect of over 50% in size. The essentials:
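Plated VDR-bla cells (4 h, 37C) received compound, incubated 16 h, then LiveBLAzer substrate 2 h RT; CellTiter-Glo added afterwards, luminescence read at 30 min.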

Assay [9] addresses Bile acid receptor (Homo sapiens) (UniProt Q96RI1). Put plainly: qHTS assay to identify small molecule antagonists of the farnesoid-X-receptor (FXR) signaling pathway (AID 743217; active = well fitted inhibition curve with a large enough effect in the signal ratio in the repeat runs, not every such curve was filed as active; the % refers to the signal ratio). The method in brief: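 GeneBLAzer FXR-UAS-bla HEK 293T, CDCA-stimulated (50 uM final). Compound treatment 16 h, 37 °C. Detection: beta-lactamase cleavage of B/G FRET substrate, fluorescence.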
Assay [10] has the same target. Briefly: qHTS assay to identify small molecule agonists of the farnesoid-X-receptor (FXR) signaling pathway (AID 743220; active = well fitted activation curve with a large enough effect in the signal ratio in the repeat runs, not every such curve was filed as active; the % refers to the signal ratio). The essentials:
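Beta-lactamase reporter under UAS control in GeneBLAzer FXR HEK 293T cells (5000/well) measured with LiveBLAzer FRET substrate after 2 h at room temperature. Compound exposure lasted 16 h at 37C.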
% is set by controls: 0 for no effect and ±100 for the full control effect.

Vitamin D3 receptor (Homo sapiens), sequence (P11473 whole entry, looked up): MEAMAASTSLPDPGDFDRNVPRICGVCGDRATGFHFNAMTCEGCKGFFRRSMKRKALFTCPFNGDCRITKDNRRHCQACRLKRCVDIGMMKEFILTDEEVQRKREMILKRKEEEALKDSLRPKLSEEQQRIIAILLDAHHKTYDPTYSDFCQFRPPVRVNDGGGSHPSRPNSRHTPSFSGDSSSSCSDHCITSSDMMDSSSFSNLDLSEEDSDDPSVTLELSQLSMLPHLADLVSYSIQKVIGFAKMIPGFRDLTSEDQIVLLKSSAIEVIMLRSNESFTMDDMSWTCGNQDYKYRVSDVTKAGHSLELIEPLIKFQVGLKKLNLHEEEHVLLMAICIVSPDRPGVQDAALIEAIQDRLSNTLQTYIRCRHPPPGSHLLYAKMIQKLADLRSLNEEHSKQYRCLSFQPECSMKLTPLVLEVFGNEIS
Bile acid receptor (Homo sapiens), sequence (Q96RI1 whole entry, looked up): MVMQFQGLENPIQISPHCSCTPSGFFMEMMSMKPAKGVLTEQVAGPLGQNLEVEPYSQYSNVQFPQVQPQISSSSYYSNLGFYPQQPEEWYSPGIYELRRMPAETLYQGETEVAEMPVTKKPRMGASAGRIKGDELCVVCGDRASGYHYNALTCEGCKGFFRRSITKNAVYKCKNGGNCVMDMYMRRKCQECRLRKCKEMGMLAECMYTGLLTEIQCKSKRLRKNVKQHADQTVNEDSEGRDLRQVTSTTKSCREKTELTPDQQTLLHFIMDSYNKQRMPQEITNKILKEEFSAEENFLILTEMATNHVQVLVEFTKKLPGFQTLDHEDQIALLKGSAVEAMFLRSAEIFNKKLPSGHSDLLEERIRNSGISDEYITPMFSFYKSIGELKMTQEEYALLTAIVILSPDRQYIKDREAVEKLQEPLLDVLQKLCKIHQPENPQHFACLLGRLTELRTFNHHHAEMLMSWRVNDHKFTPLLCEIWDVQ
Peroxisome proliferator-activated receptor delta (Homo sapiens), sequence (Q03181 whole entry, looked up): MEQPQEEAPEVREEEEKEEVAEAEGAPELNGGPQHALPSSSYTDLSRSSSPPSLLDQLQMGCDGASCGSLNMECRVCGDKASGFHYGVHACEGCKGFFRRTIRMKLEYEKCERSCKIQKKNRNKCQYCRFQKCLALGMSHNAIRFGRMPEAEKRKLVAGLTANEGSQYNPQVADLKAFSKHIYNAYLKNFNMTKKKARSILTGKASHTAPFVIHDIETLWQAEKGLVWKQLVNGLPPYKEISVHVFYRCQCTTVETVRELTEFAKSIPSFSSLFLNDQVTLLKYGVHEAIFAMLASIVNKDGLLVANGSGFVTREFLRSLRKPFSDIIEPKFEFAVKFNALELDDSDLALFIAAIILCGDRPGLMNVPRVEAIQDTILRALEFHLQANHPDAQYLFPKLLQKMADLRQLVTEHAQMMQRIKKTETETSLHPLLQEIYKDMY

With `COC(=O)c1cc(Cl)ccc1[N+](=O)[O-]`, the Potency result in assay [1], in assay [2], in [4] and in assay [5] was “inactive” throughout. Also, the molecule was called inactive in assay [3], in [6], in assay [7] and in assay [8].
`O=[N+]([O-])c1ccccc1CCO`: the Potency entry in assay [1], in [2], in assay [4] and in [5] was “inactive” throughout. Besides, the molecule was classed as inactive in assay [3], in assay [6], in assay [7] and in [8].
Regarding `CCOc1ccc(NC(C)=O)cc1N`, the Potency result in assay [1], in [2], in [4] and in assay [5] was “inactive” each time. Also, the call in assay [3], in assay [6], in assay [7] and in [8] was inactive.
`O=C(O)CCc1nc2ccccc2[nH]1`: the Potency entry in assay [1], in [2], in assay [4] and in assay [5] was “inactive” each time. Further, the molecule was classed as inactive in assay [3] and in [8].
For the molecule `CC1=CC(=C(c2ccc(N)cc2)c2ccc(N)cc2)C=CC1=N`, the activation was -0.0637% [at 5.95 µM] in [1] and -2.54% [at 6.01 µM] in [6]. Moreover, the viability change, negative = cytotoxic in assay [2] is -32.9% [at 6.26 µM]; in assay [4], -22.2% [at 5.95 µM]. Further, the ratio activity, negative = inhibition in assay [3] is -10.9% [at 6.26 µM]. The activity change, negative = cytotoxicity was -5.62% [at 5.95 µM] in assay [5] and -18.2% [at 5.95 µM] in assay [8].
Regarding `O=Cc1ccc([N+](=O)[O-])cc1`, the Potency result in assay [1], in assay [2] and in assay [4] was “inactive” throughout. Besides, the call in [3], in assay [6], in assay [7] and in assay [8] was inactive.
In the case of `C1CCN(CN2CCCCC2)CC1`, the Potency entry in assay [1], in [2] and in assay [4] was “inactive” in each case. For the same molecule, the molecule was called inactive in [3], in assay [6] and in [7].
Regarding `N#CCCCC(C#N)CCC#N` (stereo unspecified), the Potency result in assay [1], in [2], in assay [4] and in [5] was “inactive” each time. The outcome in assay [3] and in assay [8] was inactive.
As to `CC(CN=Cc1ccccc1O)N=Cc1ccccc1O` (stereo unspecified), the Potency result in assay [1], in assay [2], in assay [4] and in [5] was “inactive” each time. Further, the molecule was classed as inactive in assay [3] and in [8].
As for `C[Si](C)(C)O[Si](C)(C)O[Si](C)(C)C`, the Potency result in assay [1], in assay [2], in assay [4] and in assay [5] was “inactive” throughout. Further, the molecule was classed as inactive in assay [3], in [6], in assay [7] and in assay [8].
In the case of `SCCOCCOCCS`, the Potency result in assay [1], in [2], in assay [4] and in [5] was “inactive” throughout. Further, the call in [3], in assay [6] and in assay [8] was inactive.
Turning to `CCC(C)C1N=C(C)C(C)S1` (stereo unspecified), the Potency result in assay [1], in assay [2], in assay [4] and in [5] was “inactive” in each case. For the same molecule, the result in assay [3] and in assay [8] was inactive.
For the molecule `CCCCCCCCOCCCN`, the Potency entry in assay [1] and in [5] was “inactive” throughout. Further, the Potency in assay [2] was 24.5 µM (active). The result in [3] and in [6] was inactive.
`CCCCCCCCC(=O)OCC(C)OC(=O)CCCCCCCC` (stereo unspecified): the Potency entry in [1], in assay [2], in [4] and in assay [5] was “inactive” in each case. The molecule was classed as inactive in assay [3], in assay [6], in assay [7] and in [8].
For the molecule `Cc1ccc2ccccc2c1[N+](=O)[O-]`, the Potency entry in assay [1], in assay [2], in assay [4] and in assay [5] was “inactive” in each case. The call in [3], in assay [6], in assay [7] and in assay [8] was inactive.
In the case of `COC(=O)Cc1cccc2ccccc12`, the Potency result in assay [1], in assay [2], in assay [4] and in assay [5] was “inactive” each time. The molecule was classed as inactive in assay [3], in [6], in assay [7] and in [8].
Turning to `CCC1=C(C)CN(C(=O)NCCc2ccc(S(=O)(=O)NC(=O)NC3CCC(C)CC3)cc2)C1=O` (stereo unspecified), the Potency entry in assay [1], in assay [2], in assay [4] and in assay [5] was “inactive” each time. The outcome in assay [3], in assay [7] and in [8] was inactive.
With `COc1cc(C)c(Cc2cnc(N)nc2N)cc1OC`, the Potency entry in assay [1], in assay [2], in assay [4] and in [5] was “inactive” each time. In addition, the outcome in assay [3] and in assay [8] was inactive.
For `CC(C)(C)N`, the Potency entry in assay [1], in [2] and in [4] was “inactive” each time. Also, the molecule was classed as inactive in assay [3], in assay [6] and in assay [7].
On to `CC(C)Oc1ccccc1O`, for which the Potency entry in assay [1], in [2], in assay [4] and in [5] was “inactive” throughout. Besides, the molecule was classed as inactive in assay [3] and in [8].
In the case of `O=C(Cl)c1ccc(F)c(Cl)c1`, the Potency entry in assay [1], in assay [2] and in assay [4] was “inactive” in each case. Also, the molecule was called inactive in assay [3], in [6], in [7] and in assay [8].
For the molecule `Oc1ccc(Oc2ccccc2)cc1`, the Potency result in [1], in assay [2], in assay [4] and in [5] was “inactive” in each case. Moreover, the outcome in assay [9], in [10], in assay [6], in assay [7] and in assay [8] was inactive.
`CC(C)=CCCC(C)C=O` (stereo unspecified): the Potency result in assay [1], in [2] and in assay [4] was “inactive” throughout. For the same molecule, the molecule was classed as inactive in [9], in [10], in assay [6], in assay [7] and in [8].
On to `CCCCCC1CCC(=O)O1` (stereo unspecified), for which the Potency entry in assay [1], in assay [2], in assay [4] and in [5] was “inactive” each time. Moreover, the result in assay [10] and in assay [7] was inactive.
Consider `O=C(OCCOCCOCCOC(=O)c1ccccc1)c1ccccc1`, for which the Potency result in [1], in [2], in assay [4] and in assay [5] was “inactive” throughout. Moreover, the call in [10], in [6], in assay [7] and in [8] was inactive.
In the case of `CCOc1ccc2c(c1)C(C)CC(C)(C)N2` (stereo unspecified), the Potency result in [1], in [2], in assay [4] and in [5] was “inactive” in each case. For the same molecule, the molecule was called inactive in assay [9], in assay [10], in [6], in assay [7] and in assay [8].
Take `O=C1c2ccccc2C(=O)C1c1ccc2cc(S(=O)(=O)O)cc(S(=O)(=O)O)c2n1`: the Potency entry in assay [1], in [2] and in assay [5] was “inactive” in each case. Further, the molecule was classed as inactive in [3] and in assay [8].
For the molecule `CCCc1nc(C)c2c(=O)[nH]c(-c3cc(S(=O)(=O)N4CCN(CC)CC4)ccc3OCC)nn12`, the Potency entry in assay [1], in assay [2], in assay [4] and in assay [5] was “inactive” each time. Also, the call in assay [6] and in assay [7] was inactive.
In the case of `O=C(c1ccco1)N1CCNCC1`, the Potency result in assay [1], in [2], in assay [4] and in [5] was “inactive” each time. In addition, the molecule was classed as inactive in assay [10] and in [8].
In the case of `Cc1cc(SC2=C(O)C[C@@](CCc3ccc(N)cc3)(C(C)C)OC2=O)c(C(C)(C)C)cc1CO`, the Potency result in assay [1], in assay [2] and in [4] was “inactive” throughout. The molecule was called inactive in assay [10], in [6], in [7] and in assay [8].
Regarding `Cc1ccc(S(=O)(=O)NC(=O)NC2CCCC2)cc1`, the Potency entry in [1], in [2], in assay [4] and in [5] was “inactive” in each case. For the same molecule, the molecule was classed as inactive in assay [6], in [7] and in assay [8].
Turning to `N#C[C@@H]1CC(F)(F)CN1C(=O)CNC1CC2CCC(C1)N2c1ncccn1` (stereo partly specified), the Potency result in assay [1], in assay [2], in assay [4] and in assay [5] was “inactive” throughout. Also, the outcome in assay [9] and in assay [10] was inactive.
